IkB sig inh = IkB pathway inhibition in ABC-DLBCL cells | ABC-DLBCL IkBa-CBG/CBR dual luciferase ratio, 4 h; response scale: scaled: untreated 0%, proteasome inhibitor 100% | AID 445 | Potency, µM (series often up to 57.1 µM), inactives show top-dose IkBa stabilization activation | actives 0.04% (n = 110,000); active means well fitted curve in the direction sought with a large enough effect in the signal ratio, not every such curve was filed as active; inconclusive means small, poorly fitted or top-dose-only effect, or a change in a side signal; the % refers to the signal ratio;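 further: the direction sought is a rising ratio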
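Luminescence ratio of IκBα-fused green versus native red beetle luciferase in OCI-Ly3 cells, 4 h post-doxycycline with compound; red signal alone, scaled from basal (0%) to zero light (-100%), flagged nonspecific or cytotoxic effects.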
Peg3 imprint = induces erasure of genomic imprints in mouse ES cells. actives 0.02% (n = 110,000). AID 1948. mouse ES Peg3-LacZ reporter, beta-gal luminescence, 40 h. Potency, µM (top dose mostly 60.7 µM), inactives show top-dose activity change, positive = activation, hits mostly activators
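Readout: BetaGlo luminescence (5 min, room temp) for LacZ from the normally silent maternal Peg3 allele in female Peg3LacZ-Neo ES cells. Cells 300/well, 40 h, 37C, 5% CO2. Data normalized per plate to negative controls.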
p53ts 39C kill = cytotoxicity in p53ts cells at nonpermissive temperature; Potency, µM (titrated, usually from 46.1 µM), inactives show at the highest dose activity change, negative = cell killing, most hits filed as cytotoxic; AID 902; actives 1.5% (n = 130,000); H1299-p53A138V viability at 39C, ATP luminescence, 24 h; further: on the % scale 0 is the no-effect control and ±100 the full control effect; nearly all actives have a fitted effect of over 55% in size
p53ts 32C kill = kills p53ts cells at the permissive temperature; H1299-p53A138V at 32C, ATP luminescence viability, 24 h; AID 924; Potency, µM (doses to about 46.1 µM), without a hit: at the highest dose activity change, negative = cytotoxicity, actives largely listed as cytotoxic; actives 0.93% (n = 130,000);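 further: 0% = DMSO and -100% = full killing by reference compound; nearly all actives have a fitted effect of over 55% in size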
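Viability by ATPlite luminescence after 24 h compound treatment (up to 46 uM) at the permissive 32C. Cells are H1299 carrying p53 A138V. Scale runs from DMSO basal to 100 uM tamoxifen as full kill; AC50 from Hill fits.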
ERK AVP inh = vasopressin-driven ERK pathway inhibition; HEK293-V1b, vasopressin-stimulated pERK AlphaScreen; Potency, µM (series often up to 57.5 µM), for the others: top-dose activity, negative = inhibition, most hits filed as inhibitors; actives 0.99% (n = 72,000); AID 995; further: on the % scale 0 is the no-effect control and ±100 the full control effect; nearly all actives have a fitted effect of over 55% in size
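HEK293 cells stably expressing V1b receptor, seeded overnight in 1% FBS, were treated with compounds for 30 min at 37C, then stimulated 5 min with 25 nM vasopressin; phospho-ERK read by AlphaScreen SureFire after lysis.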
Active calls of the source: *; ? = inconclusive; . = no result shown; [ ] = remark or other dose. Shown are actives, neighbours in structure and some others; about 2.3% of the full set was active somewhere. Unless noted, the call rests on the fitted dose curve; in most records, active means well fitted curve in the direction sought with a large enough effect; inconclusive means small, poorly fitted or top-dose-only effect, or another doubt; inactive means no such curve, though single readings can be large; an effect the other way counts as inactive or inconclusive. Potency means the concentration at half of the fitted maximal effect.

SMILES	IkB sig inh	Peg3 imprint	p53ts 39C kill	p53ts 32C kill	ERK AVP inh
C[C@@H]1O[C@@H](n2cc(F)c(=O)[nH]c2=O)[C@H](O)[C@@H]1O	-4%	.	11%	8%	14%
O=C(NCc1nc2ccccc2[nH]1)c1ccc(Cl)c(S(=O)(=O)N2CCCC2)c1	?	-23%	3%	-1%	-24%
COc1cccc(-c2nccc(NCc3ccccc3)n2)c1	-1%[11.4 µM]	-13%	13µM*	20µM*	10µM*
COc1ccc(C2CC(c3cccs3)=Nc3ccccc3S2)cc1 (stereo not drawn)	.	.	47%	25µM*	.
NC(=O)C1=CN([C@@H]2O[C@@H](COP(=O)(O)OP(=O)(O)OC[C@@H]3O[C@H](n4cnc5c(N)ncnc54)[C@@H](OP(=O)(O)O)[C@@H]3O)[C@H](O)[C@@H]2O)C=CC1	-5%	.	33%	34%	16%
Cn1c(=O)n2n(c1=O)[C@H]1[C@H](O)[C@H]3O[C@@H]3/C(=N/OC[C@@H](O)COCc3ccco3)[C@@H]1CC2	.	.	-2%[9.22 µM]	-1%[9.22 µM]	8%[11.5 µM]
O=C(Nc1ccc(N2CCN(C(=O)c3ccccc3)CC2)cc1)c1cc2ccccc2o1	-1%	-7%	-4%	4%	1µM*
Clc1nc(NCCc2ccccc2)c2ncn(-c3ccccc3)c2n1	1%[11.4 µM]	.	.	.	.
Cn1c(CCNC(=O)c2ccco2)nc2cc(NC(=O)c3ccco3)ccc21	4%	-14%	?	?	-14%
CC(C)c1ccc(NC(=O)c2cccnc2)cc1	2%	-37%	-28%	?	3%
COc1cccc(-c2nc(NC3CCNCC3)c3ccccc3n2)c1	-2%[11.4 µM]	1%	16µM*	?	?
O=C1c2ccccc2C(=O)c2c(NC3CCCCC3)ccc(Nc3ccc(S(=O)(=O)O)cc3)c21	4%[11.4 µM]	0%[10.9 µM]	2%[9.22 µM]	-9%[9.22 µM]	?
N#Cc1c(-c2ccccc2)no[n+]1[O-]	?	-30%	16µM*	?	25%
CCOC(=O)N1CCC(NC(=O)c2cc3c(-c4ccc(OC)c(OC)c4)nn(C)c3s2)CC1	-2%	26%	-9%	4%	9%
CC1=C(C(=O)O)N2C(=O)[C@@H](NC(=O)[C@@H](N)c3ccccc3)[C@@H]2SC1	1%[25.6 µM]	-10%[16.8 µM]	.	.	4%[25.7 µM]
COc1cccc(NC(=O)c2oc3ccccc3c2NC(=O)c2cc3ccccc3o2)c1	?	-13%[10.9 µM]	?	-12%	.
O=S(=O)(NCc1ccccc1)c1ccc2[nH]c3c(c2c1)CCCCC3	-3%	-7%[10.9 µM]	32µM*	4%	.
CN(C)Cc1ccc(-c2cc3onc(-c4ccccc4)c3c(=O)n2C)cc1	13%[11.4 µM]	-21%[10.9 µM]	-23%[9.22 µM]	-22%[9.22 µM]	-19%[11.5 µM]
NCCNC(=S)S	1%[11.4 µM]	-10%[10.9 µM]	6%[9.22 µM]	-7%[9.22 µM]	-17%[11.5 µM]
Nc1cc(S(N)(=O)=O)ccc1SSc1ccc(S(N)(=O)=O)cc1N	-1%[11.4 µM]	18%[10.9 µM]	-16%[9.22 µM]	-2%[9.22 µM]	-3%[11.5 µM]
Cc1ccccc1Nc1c(-c2ccc(N3CCOCC3)cc2)nc2ccc(Cl)cn12	?	-30%[10.9 µM]	10µM*	?	.
CCCC=O	6%	0%	14%	0%[1.84 µM]	21%
O=C(O)CSCc1cccc2ccccc12	-5%[11.4 µM]	5%[10.9 µM]	-4%[9.22 µM]	-2%[9.22 µM]	-2%[11.5 µM]
COc1ccccc1C(=O)Nc1c(C(=O)N(CCN(C)C)Cc2ccco2)oc2ccccc12	?	-10%[10.9 µM]	20µM*	19%	.
Cn1cc(C2=C(c3cn(CCCSC(=N)N)c4ccccc34)C(=O)NC2=O)c2ccccc21	.	-38%	?	?	2µM*
SMILES	IkB sig inh	Peg3 imprint	p53ts 39C kill	p53ts 32C kill	ERK AVP inh
COc1ccccc1CC(=O)NCc1ccc2c(c1)OCO2	8%	-10%	-12%	3%	?
CC(C)COc1ccc(C(=O)NCc2ccco2)cc1	0%	-21%	-6%	-10%	-24%
Nc1c(C(=O)Nc2ccccc2)sc2nc(-c3ccco3)ccc12	?	-21%	-17%	-21%	32µM*
OC[C@@H]1O[C@@H](n2cnc3c(SCc4ccccc4)ncnc32)[C@@H](O)[C@H]1O	0%[11.4 µM]	-8%[10.9 µM]	2%[9.22 µM]	-6%[9.22 µM]	2%[11.5 µM]
S=c1nc(-c2nc(=S)[nH]c3c2CCCCCCCCCC3)c2c([nH]1)CCCCCCCCCC2	2%[11.4 µM]	3%[10.9 µM]	5%[9.22 µM]	2%[9.22 µM]	10%[11.5 µM]
Cc1ccc2oc(-c3ccccc3)c(O)c(=O)c2c1	0%[11.4 µM]	-6%	-5%	-14%	26%
CN(Cc1ccccc1)c1nc2c(c(=O)[nH]c(=O)n2C)n1CCOc1ccccc1	-1%	?	2%	-13%	13µM*
CCCc1cc(=O)[nH]c(SCC(=O)N(C)CC(=O)Nc2ccccc2CC)n1	0%	1%	-5%	1%	73%
C=CCNC(=O)c1sc(=S)n(-c2ccc(C(=O)OCC)cc2)c1N	-2%	-21%	1%	6%	24%
Cc1cc(/C=C2/C(=O)NN(c3ccccc3)C2=O)c(C)n1-c1cccc(O)c1	.	.	13µM*	.	.
COc1ccc(-c2noc(CSc3nnc(-c4ccncc4)n3-c3ccc(F)cc3)n2)cc1OC	-4%	-20%	2%	4%	25µM*
O=C(Nc1ccc2nc(-c3ccco3)[nH]c2c1)c1cccs1	9%	-12%	13µM*	10µM*	-28%
O=C1c2ccccc2-c2onc3c(Br)cc(NC4CCCCC4)c1c23	?	25%[10.9 µM]	9%	-2%	.
COc1ccc(-c2c3c(=O)n(C)c(=O)n(C)c3cn2C2CCCCC2)cc1	3%	24%	23%	12%	16µM*
CCn1cc(C(=O)OCC(=O)OC2CC(C)CCC2C(C)C)c(=O)c2ccc(C)nc21 (stereo not drawn)	?	-20%	-5%	2%	25µM*
COc1cc(/C=C\c2ccc(OC)cc2OC)cc(OC)c1	1%	-44%	-14%	-6%	23%
O=C(c1ccccc1)N1CCN(c2ccc(NCc3ccc4c(c3)OCO4)cc2)CC1	?	-18%	10%	7%	20µM*
COc1ccc(NC(=O)Cn2c(=O)n(-c3ccccc3)c(=O)c3c4c(sc32)CCCC4)cc1	?	8%[10.9 µM]	25µM*	?	.
Clc1cccc(-n2ncc3c(N4CCCCCC4)ncnc32)c1	?	-12%[10.9 µM]	13µM*	?	.
Cc1ccc(-c2nnc(Nc3ccccc3)o2)cc1	?	-92%	3.2µM*	3.2µM*	?
CCc1ccc(OCC(=O)Nc2ccc3c(c2)c2ccccc2n3CC)c(Br)c1	-7%	-12%[10.9 µM]	13µM*	-12%	.
Cc1ccc2cc(C#N)c(NCCNC(=O)C3CC3)nc2c1C	-1%	-8%	-23%	-11%	25µM*
CN(Cc1ccccc1)S(=O)(=O)c1ccc(C(=O)Nc2nnc(C3CC3)o2)cc1	?	-27%	13µM*	1%	25%
CCCCN(C)CCCNC(=O)Cn1ncc2c3ccccc3n(Cc3ccccc3F)c2c1=O	0%	-6%[10.9 µM]	13µM*	-4%	.
CCn1c(=N)n(CC(O)COc2ccccc2)c2ccccc21 (stereo not drawn)	-1%	-16%[10.9 µM]	6%	-7%	.
